3T3 cytotox: kills NIH 3T3 cells. NIH 3T3 viability, CellTiter-Glo ATP luminescence, 48-72 h. Potency, µM (highest dose often 96.7 µM), for inactives: at the top dose activity change, negative = cytotoxicity, hits mostly inhibitors. actives 4.3% (n = 94,000). AID 1345082; further: nearly all actives have a fitted effect of over 55% in size
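Cytotoxicity was measured by CellTiter-Glo ATP luminescence after 48 or 72 h compound exposure at 37 °C. Mouse NIH 3T3 fibroblasts were seeded at 400 cells/well and dosed by 23 nL pin transfer.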
HEK293 tox: cytotoxic compounds in HEK 293 cells | HEK 293 viability, ATP luminescence (CellTiter-Glo), 48-72 h | Potency, µM (top dose mostly 115 µM), for the others: top-dose activity change, negative = cytotoxicity, hits mostly inhibitors | actives 6.6% (n = 94,000) | AID 1345083; further: nearly all actives have a fitted effect of over 60% in size
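CellTiter-Glo luminescence (cellular ATP) was read after 48 or 72 hr of compound exposure at 37 degree Celsius. Cells were HEK 293 plated at 250 cells/well.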
FLuc inh: inhibitors of firefly (Photinus pyralis) luciferase | purified P. pyralis luciferase, luminescence, biochemical | Potency, µM (top dose mostly 115 µM), most hits filed as inhibitors | actives 2.5% (n = 76,000); further: nearly all actives have a fitted effect of over 65% in size
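Luminescence read by CCD imager after adding enzyme (10nM final) to wells holding compound, titrated in qHTS. Substrates 10uM each D-luciferin and ATP; buffer 50mM Tris acetate pH 7.5, 10mM Mg acetate, Tween-20, BSA.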
NPR1 antag: antagonists of human natriuretic peptide receptor Npr1. P16066. HEK293 hNpr1 GloSensor cGMP, ANP-stimulated luminescence. Potency, µM (titrated, usually from 46.3 µM), for the others: top-dose activity change, negative = inhibition, actives largely listed as inhibitors. actives 1.6% (n = 76,000); calls by dose curve; further: nearly all actives have a fitted effect of over 60% in size
Target sequence (P16066 whole entry, looked up): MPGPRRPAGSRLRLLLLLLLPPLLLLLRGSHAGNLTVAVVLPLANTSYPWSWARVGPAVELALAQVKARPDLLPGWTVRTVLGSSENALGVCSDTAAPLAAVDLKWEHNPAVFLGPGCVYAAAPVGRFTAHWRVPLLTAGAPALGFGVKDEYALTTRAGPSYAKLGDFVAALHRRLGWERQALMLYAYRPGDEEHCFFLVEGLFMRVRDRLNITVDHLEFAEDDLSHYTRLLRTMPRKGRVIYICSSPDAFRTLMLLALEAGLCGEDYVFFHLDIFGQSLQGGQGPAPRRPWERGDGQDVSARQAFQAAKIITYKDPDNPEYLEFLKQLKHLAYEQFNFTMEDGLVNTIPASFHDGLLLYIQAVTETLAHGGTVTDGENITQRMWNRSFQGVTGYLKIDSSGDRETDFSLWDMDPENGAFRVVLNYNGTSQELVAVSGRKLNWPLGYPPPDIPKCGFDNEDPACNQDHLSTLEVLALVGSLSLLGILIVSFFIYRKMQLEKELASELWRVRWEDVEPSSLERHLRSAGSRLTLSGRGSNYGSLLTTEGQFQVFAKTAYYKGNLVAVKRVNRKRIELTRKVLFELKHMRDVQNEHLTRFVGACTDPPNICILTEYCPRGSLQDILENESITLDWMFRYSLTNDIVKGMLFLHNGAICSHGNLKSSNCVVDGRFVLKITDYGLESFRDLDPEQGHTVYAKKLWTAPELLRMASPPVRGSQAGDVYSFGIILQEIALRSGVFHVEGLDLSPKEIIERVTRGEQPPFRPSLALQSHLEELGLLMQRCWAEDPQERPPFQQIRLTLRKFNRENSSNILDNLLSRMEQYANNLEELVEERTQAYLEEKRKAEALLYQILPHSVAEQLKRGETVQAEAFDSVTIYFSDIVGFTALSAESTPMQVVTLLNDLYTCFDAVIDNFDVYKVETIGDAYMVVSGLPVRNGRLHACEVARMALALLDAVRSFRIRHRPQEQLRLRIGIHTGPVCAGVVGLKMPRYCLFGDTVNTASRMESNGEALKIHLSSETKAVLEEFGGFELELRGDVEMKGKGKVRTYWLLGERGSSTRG
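Compound pre-incubated 30 min at room temperature on GloSensor-loaded HEK293 cells stably carrying hNpr1 and the pGS-40F cGMP biosensor. Stimulation uses hNppA at 0.1 nM final; luminescence is taken at baseline and 20 min post-agonist.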
An asterisk follows results filed as active; i = inactive; ? = inconclusive; / = no result shown; [ ] = dose if it differs, or a comment. This is a sample that favours compounds with a hit; in the whole collection about 11% have one here. Unless noted, the call rests on the fitted dose curve; in most records, active means well fitted curve in the direction sought with a large enough effect; inconclusive means small, poorly fitted or top-dose-only effect, or another doubt; inactive means no such curve, though single readings can be large; an effect the other way counts as inactive or inconclusive. On the % scale 0 is the no-effect control and ±100 the full control effect; potency means the concentration at half of the fitted maximal effect.

SMILES	3T3 cytotox	HEK293 tox	FLuc inh	NPR1 antag
CC(C)CCN1CC[C@@H]2OCC(=O)N(Cc3c[nH]c4ccccc34)[C@H]2CC1	?	100µM*	i	-16%[70.6 µM]
Cc1cc(C)cc(-c2ccc(CN3CCCC3C(=O)N3CCCC(C)C3)cc2)c1 (stereo not given)	?	35µM*	/	/
COc1cccc(-c2cccc(CN)c2)c1	?	-26%[172 µM]	/	/
COc1ccccc1OCc1nc2c(n1Cc1ccccc1)C(=O)N(CC1CC1)CCN2	?	?	i	-2%[70.6 µM]
O=C(Cn1cccn1)N1CCOC(Cc2cccc(C(F)(F)F)c2)C1 (stereo not given)	4%	-2%	i	7%
C[S+](=O)([O-])c1cccc(NC(=O)Cc2c[nH]c3ncc(-c4cccnc4)cc23)c1	35µM*	?	i	9%[70.6 µM]
CN(Cc1ccc(F)cc1)c1ccc2ncc(Nc3cccc(O)c3)n2n1	?	63µM*	i	?
Cc1cc(NC(=O)C2CCN(C(=O)c3ncn4c3COC(c3ccc(F)cc3)C4)CC2)ccc1F (stereo not given)	-12%	-13%	22µM*	-4%
COc1ccc(-c2cc(N3CCCC(NC(=O)c4cccc(NC(C)=O)c4)C3)n[nH]2)cc1 (stereo not given)	?	?	28µM*	-6%
O=C(NCCc1ccc(F)cc1)C1CCCN(c2nccc(Nc3ccccc3F)n2)C1 (stereo not given)	28µM*	?	/	/
COc1ccccc1-c1[nH]nc2ncc(C(=O)NCC3CCOCC3)nc12	40µM*	-29%[172 µM]	i	1%[70.6 µM]
O=C(NCc1ccccc1)C1=NO[C@@H]2CN(Cc3ccc(O)c(Cl)c3)C[C@H]12	?	71µM*	i	-13%[70.6 µM]
CCC1(O)CCC12CCN(C(=O)Cc1cccc(F)c1)CC2 (stereo not given)	-24%	-6%	/	/
COCCCNC(=O)CC1=C2CCCCC2N(Cc2ccc(F)cc2)C1=O (stereo not given)	-12%	1%	/	/
O=C(NCc1cccs1)C1CCCN(c2nc3ncccc3o2)C1 (stereo not given)	-17%[138 µM]	-11%[172 µM]	i	0%[70.6 µM]
CNC(=O)c1cc(C2CC2)nc2c1c(C1CCCN1C(=O)c1ccccc1OC)nn2C (stereo not given)	-25%	-2%	/	/
COCCc1noc(-c2nc(-c3ccc(OC)cc3)no2)n1	-11%	?	?	-17%
NCCc1cccc(CN2CCCC(COc3ccccc3F)C2)c1 (stereo not given)	35µM*	?	i	-1%
O=C(c1ccccc1Cl)N1CCC(c2nn(-c3ccccc3)c(=O)[nH]2)CC1	?	?	i	9%
COc1ccc(C(=O)N2CCCC(n3cc(-c4nc(-c5ccccc5)no4)nn3)C2)cc1F (stereo not given)	?	20µM*	?	?
COc1ccc(C(=O)N2CCC3(CC2)C(=NC2CCCCC2)NC(=O)N3c2cc(F)cc(F)c2)cc1	32µM*	i	/	/
NC[C@H]1O[C@H](Cc2cc(-c3ccc(F)cc3)on2)CC[C@@H]1O	-6%[174 µM]	?	35µM*	14µM*
O=[S+]1([O-])NCC2(CCCN(Cc3cccc(C(F)(F)F)c3)C2)Oc2ncccc21 (stereo not given)	-28%	?	/	/
COc1ccc(Cn2c(C3CCN(C(=O)c4cc(Cl)ccc4F)CC3)n[nH]c2=O)cc1	-31%	?	i	-6%
CCOc1ccc(NC(=O)c2cc(-c3ccc[nH]3)n[nH]2)cc1	1%	6%	7.1µM*	3%
SMILES	3T3 cytotox	HEK293 tox	FLuc inh	NPR1 antag
CN(C)c1ccc(CN2CCOC[C@H]2c2ncc(-c3cccc(Cl)c3)[nH]2)cc1	?	112µM*	i	-30%[70.6 µM]
O=C(NCc1ccccc1)O[C@H]1COCCN(c2nc3ccccc3s2)C1	?	?	i	5%[70.6 µM]
COc1ccc(NC(=O)c2ccc3nc(-c4ccccn4)oc3c2)cc1	-39%	25µM*	/	/
O=S(=O)(c1cccs1)N1CCCCC1c1nc(CCOCC2CC2)no1 (stereo not given)	-38%	?	i	-8%
CC(CN)(CN1CCOCC1)c1ccccn1 (stereo not given)	-17%[138 µM]	-5%[172 µM]	/	/
Cn1c2c(c3ccccc31)CN(C(=O)NC1CCCCC1)CC2	32µM*	45µM*	i	-7%
COc1ccccc1CN1CC(c2noc(-c3ccc(C)cc3C)n2)CC1=O (stereo not given)	?	40µM*	i	-16%
CC(C)C(=O)Nc1cc(C2CC2)nn1C	-12%[174 µM]	i	/	/
Cn1ncc2c(N)nc(NC3CC(c4cc(=O)[nH]c(C5CC5)n4)C3)nc21 (stereo not given)	?	0%	i	4%
COCc1nnc(C2CC3(CCN(C(=O)c4ccc(OC)c(F)c4)CC3)CN2C)o1 (stereo not given)	-18%	-7%	/	/
O=C(NC1CCCC1)c1cc(-c2cccc(C(F)(F)F)c2)c2cccn2n1	?	40µM*	/	/
COc1cccc(Nc2ncc3c(n2)C(C)(C(=O)N2CC[S+](=O)([O-])CC2)CC3)c1 (stereo not given)	100µM*	2%[172 µM]	i	3%[70.6 µM]
CN1CC(=O)N(C2CCCCC2)Cc2c(NCCO)ncnc21	-14%[138 µM]	i	/	/
Cc1cc(Cl)ccc1NC(=O)c1cnc(-c2ccccc2)nc1-c1ccncc1	20µM*	45µM*	i	?
COc1ccc(-c2ccc(C(=O)NCc3ccccn3)cc2)nn1	-24%	-22%	/	/
CC1=C[C@@H](CN(C)CCC#N)[C@H](C(C)C)C[C@H]1Cc1nnc(-c2ccccc2F)o1	?	79µM*	i	?
COc1ccccc1-c1cn2c(n1)CO[C@@H](CNC(=O)c1ccc(F)cc1)C2	?	?	i	2%[70.6 µM]
Cc1nn(CCC#N)c(C)c1[C@@H]1C=C[C@@H](NC(=O)NC(C)C)C1	?	0%[172 µM]	i	7%[70.6 µM]
COc1ccc(C(=O)NC2CCCN(Cc3ccc(-c4cccc(OC)c4)cc3)C2)cc1 (stereo not given)	-37%	35µM*	/	/
O=C(NCCc1ccccc1)N1CC(Oc2ccccc2-c2nc(-c3ccccc3)no2)C1	28µM*	22µM*	?	-5%
CCOC(=O)[C@H]1C[C@]2(CCCCNC2=O)N(C(=O)COc2ccccc2)[C@H]1c1ccccc1	?	-19%	/	/
Cc1ccc(-c2nc(C(=O)N3CCN(c4ccccc4F)CC3)no2)cc1	?	?	?	2%
O=C(C1CC1)N1CCCN(Cc2ccc3c(c2)OCO3)c2ccccc21	?	?	i	0%
CNC(=O)c1cc(C)nc2onc(C3CCN(C(=O)NC4CCCC4)CC3)c12	-25%	-15%	/	/
